Assay results reported in PubChem BioAssay (NCI).
Compounds without any hit were thinned out: in the full panel of roughly 83,000, 20% have a hit.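 Growth was measured after 48 h exposure to one concentration of compound in 96-well plates. Values under 10 count as active.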 The source made the active and inactive calls.

Key:
Test in all cases: NCI-60 one-dose screen, 48 h (100 = growth as untreated, 0 = no growth, -100 = all killed)
Details in all cases: 10 µM unless noted
[1] = tested on: NCI-H23 lung
[2] = tested on: NCI-H226 lung
[3] = tested on: NCI-H322M lung
[4] = tested on: HOP-62 NSCLC
[5] = tested on: NCI-H460 lung
[6] = tested on: HOP-92 NSCLC
[7] = tested on: NCI-H522 lung
[8] = tested on: A549/ATCC NSCLC
[9] = tested on: 786-0 renal
[10] = tested on: COLO 205 colon
[11] = tested on: DU-145 prostate
[12] = tested on: K-562 leukemia
[13] = tested on: MALME-3M melanoma
[14] = tested on: MDA-MB-231 breast
[15] = tested on: RXF 393 renal
[16] = tested on: SF-268 CNS
[17] = tested on: SF-295 CNS
[18] = tested on: SF-539 CNS
[19] = tested on: UACC-257 melanoma
[20] = tested on: M14 melanoma

Measured: growth

COc1ccc(C(Cc2ccccc2)NCCN2CCOCC2)cc1 (stereo not given)
inactive: [1] 100% | [2] 109% | [3] 95.7% | [4] 93.1% | [5] 107% | [6] 106% | [7] 71.1% | [8] 97.8% | [9] 89.4% | [10] 96.1% | [11] 110% | [12] 101% | [13] 86.8% | [14] 110% | [15] 104% | [16] 98% | [17] 99.4% | [18] 99.6% | [19] 109% | [20] 90.6%

O=c1cc(SCc2ccccc2)nc[nH]1
inactive: [1] 108% | [2] 104% | [3] 105% | [4] 91.1% | [5] 112% | [6] 100% | [7] 116% | [8] 103% | [9] 95% | [10] 133% | [11] 121% | [12] 113% | [13] 111% | [14] 113% | [15] 124% | [16] 106% | [17] 100% | [18] 108% | [19] 108% | [20] 106%

COc1cc(C(=O)/C=C/c2sc(Cl)nc2Cl)cc(OC)c1OC
inactive: [1] 33.9% | [2] 80.5% | [3] 85.4% | [4] 85% | [5] 83.9% | [6] 51.4% | [7] 33.6% | [8] 90.6% | [9] 79.2% | [11] 43.5% | [14] 31.7% | [16] 61.5% | [17] 92.8% | [19] 70.8% | [20] 42.3%
active: [10] -19.7% | [12] 3.23% | [13] -35.1% | [15] -28.9% | [18] -11.9%

CC1=C(C)C(=O)C(Nc2cccc(C(=O)OC(C)(C)C)c2)=C(Br)C1=O
inactive: [1] 85.9% | [2] 86.5% | [3] 91.1% | [4] 92.6% | [5] 99.7% | [7] 67.4% | [8] 95.6% | [9] 96.2% | [10] 114% | [11] 109% | [13] 88.3% | [15] 94.9% | [16] 93.7% | [17] 101% | [18] 94.7% | [19] 87.3% | [20] 95.1%
active: [6] -32.5% | [12] 0% | [14] -36.1%

NS(=O)(=O)c1ccc(-n2nc(-c3ccc(Cl)cc3)c3ccccc3c2=O)cc1
inactive: [1] 101% | [2] 96.1% | [3] 148% | [4] 92.6% | [5] 96.3% | [6] 80.9% | [7] 87.4% | [8] 87.5% | [9] 92.7% | [10] 111% | [11] 111% | [12] 84.2% | [13] 182% | [14] 87.9% | [15] 98.8% | [16] 98.1% | [17] 97.3% | [18] 89.4% | [19] 116% | [20] 103%

CCOC(=O)c1[nH]c(C)c(C(=O)OCc2ccccc2C#N)c1C
inactive: [1] 69% | [2] 100% | [3] 88.4% | [4] 68.7% | [5] 83.4% | [6] 47.4% | [7] 51.8% | [8] 83.6% | [9] 61.2% | [10] 89.8% | [11] 87.2% | [12] 25.6% | [13] 66.5% | [14] 73.9% | [15] 58.3% | [16] 72.9% | [17] 75.2% | [18] 16.2% | [19] 114% | [20] 58.9%

O=C1NC(=O)C(Cn2cnc3ccccc32)N1 (stereo not given)
inactive: [1] 98.4% | [2] 103% | [3] 99% | [4] 102% | [5] 101% | [6] 97.4% | [7] 95.9% | [8] 97.8% | [9] 99.2% | [10] 107% | [11] 110% | [12] 106% | [13] 103% | [14] 103% | [15] 114% | [16] 100% | [17] 104% | [18] 96.4% | [19] 101% | [20] 103%

S=C(c1cccs1)N1CCN(c2cccc(Cl)c2)CC1
inactive: [1] 99.2% | [2] 92.7% | [3] 122% | [4] 102% | [5] 105% | [6] 81.7% | [7] 81.1% | [8] 87.6% | [9] 85.4% | [10] 107% | [11] 98.3% | [12] 93.5% | [13] 80.9% | [14] 92.5% | [15] 100% | [16] 104% | [17] 111% | [18] 99.8% | [19] 105% | [20] 99.4%

N[C@@H](Cc1ccccc1)[C@@H](O)C(=O)NCc1ccc(F)cc1
inactive: [1] 106% | [2] 103% | [3] 104% | [4] 119% | [5] 103% | [6] 94.9% | [7] 95.9% | [8] 104% | [9] 98.5% | [10] 111% | [11] 110% | [12] 97% | [13] 107% | [14] 100% | [15] 118% | [16] 95.7% | [17] 95.5% | [18] 105% | [19] 107% | [20] 101%

Cc1nc2ccccc2c(/C=C/c2ccc(Cl)cc2)c1C(=O)/C=C/c1cccs1
inactive: [1] 67.8% | [2] 81.2% | [3] 87.4% | [4] 94.9% | [5] 66.7% | [6] 64.1% | [7] 57.4% | [8] 88.1% | [9] 87.4% | [10] 82% | [11] 79% | [12] 44.7% | [13] 107% | [14] 75.8% | [15] 83.7% | [16] 78.8% | [17] 82% | [18] 99.5% | [19] 79.9% | [20] 82%

CCCCNC(=O)Oc1ccc(/C(=C(\C)c2ccc(Cl)cc2)c2ccc(OCCN3CCCCC3)cc2)cc1
inactive: [1] 78.8% | [2] 99.1% | [3] 94.8% | [4] 78.6% | [5] 85.9% | [6] 64.5% | [7] 85.2% | [8] 63.8% | [9] 63.2% | [10] 69.2% | [11] 90.4% | [12] 21.6% | [13] 81.7% | [14] 94% | [15] 79.5% | [16] 76.1% | [17] 91.7% | [18] 71.7% | [19] 35.5% | [20] 68.2%

Cc1nc(S(=O)(=O)c2ccccc2)c(S(=O)(=O)Cc2ccc([N+](=O)[O-])cc2)o1
inactive: [1] 103% | [2] 88% | [3] 100% | [4] 88.4% | [5] 98.5% | [6] 83.1% | [7] 68.8% | [8] 97.6% | [9] 89.1% | [10] 112% | [11] 91.3% | [12] 80.1% | [13] 95.2% | [14] 98.1% | [15] 93.2% | [16] 89.2% | [17] 114% | [18] 104% | [19] 85.4% | [20] 86.3%

CCCCCCCCCCCCCCCCCCOc1ccccc1CC(=O)OCC[N+](CC)(CC)CC
active: [6] 6.81% | [10] -27.3% | [12] 6.67% | [13] -8.97% | [14] -17.3% | [15] -16.9%
inactive: [1] 13.1% | [2] 53.7% | [3] 70.6% | [4] 41% | [5] 34.6% | [7] 10.5% | [8] 29.3% | [9] 22.6% | [11] 33.9% | [16] 23.8% | [17] 27.9% | [18] 18.5% | [19] 48.1% | [20] 26.8%

Cc1ccc(-c2nc(N3CCN(C(=O)Nc4ccc(Cl)c(C(F)(F)F)c4)CC3)c3ccccc3n2)cc1
inactive: [1] 78.1% | [2] 78.7% | [3] 64.3% | [4] 79.2% | [5] 81.1% | [6] 82% | [7] 69.9% | [8] 64% | [9] 81.3% | [10] 89.6% | [11] 86.6% | [12] 44.9% | [13] 105% | [14] 61.3% | [15] 68% | [16] 58.1% | [17] 78.2% | [18] 87% | [19] 90.1% | [20] 73.8%

O=C(N=c1oc2ccccc2cc1-c1cc2ccccc2[nH]1)Nc1ccc(Cl)cc1
inactive: [1] 86.2% | [2] 95.9% | [3] 87.8% | [4] 83.3% | [5] 99.6% | [6] 95.1% | [7] 88.4% | [8] 96.1% | [9] 94.6% | [10] 122% | [11] 99.2% | [12] 88.8% | [13] 99.2% | [14] 79.5% | [15] 116% | [16] 99.3% | [17] 111% | [18] 90.6% | [19] 108% | [20] 79.6%
